# Screening results (PubChem)
# USP1-UAF1 inh – Inhibitors of USP1/UAF1: Primary Screen; recombinant USP1/UAF1, Ub-Rhodamine cleavage fluorescence; AID 743255, 2014; Potency, µM (doses to about 57.1 µM), actives largely listed as inhibitors; hit rate 0.23% among 390,000; note: nearly all actives have a fitted effect of over 60% in size
#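 1 nM enzyme complex + cpd, 15 min RT; start with Ub-Rho 150nM final; kinetic fluorescence ex 480/em 540, 6 reads q60 s. Buffer 50mM HEPES pH 7.8, 0.5mM EDTA, 0.1 mg/ml BSA, 1mM TCEP, 0.01% Tween-20.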
# Coupling enz – qHTS Assay for Inhibitors of Fructose-1,6-bisphosphate Aldolase from Giardia Lamblia: Coupling assay counterscreen | coupling enzyme system counterscreen, AmpLite Red fluorescence | activity change, negative = inhibition, % at 58.2 µM, hits read low | hit rate 0.67% among 290,000; in the data active = activity change below about -30%
#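 Counterscreen lacking aldolase: glyceraldehyde-3-phosphate coupling-enzyme reagent preincubated 10 min at RT with compound (at 57.5 uM final), then substrate/coupling system with AmpLite Red added; fluorescence read at 525/598 nm after 20 min RT.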
# Tau fibril FP – qHTS for Inhibitors of Tau Fibril Formation, Fluorescence Polarization | Microtubule-associated protein tau (Homo sapiens), P10636 | AID 1468, 2008 | hit rate 0.39% among 280,000 | Potency, µM (series often up to 57.7 µM), hits mostly inhibitors | K18 P301L tau heparin fibrillization, Alexa594 FP, 6 h; note: nearly all actives have a fitted effect of over 55% in size
# Target sequence (P10636 561-689 P618L limits assumed): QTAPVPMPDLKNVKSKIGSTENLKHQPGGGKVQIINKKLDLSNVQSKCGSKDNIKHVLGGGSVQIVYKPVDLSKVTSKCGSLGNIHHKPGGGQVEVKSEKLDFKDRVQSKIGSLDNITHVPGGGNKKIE
#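 Human tau K18 […] P301L fragment, 15 uM unlabeled plus 0.24 uM Alexa 594-labeled tau (final), with compound and 20 uM heparin in 100 mM sodium acetate pH 7; 6 hr at 37 C, then Alexa 594 FP read.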
# Tau fibril ThT – qHTS for Inhibitors of Tau Fibril Formation, Thioflavin T Binding; Potency, µM (highest dose often 57.4 µM), actives largely listed as inhibitors; AID 1460, 2008; recombinant tau K18 P301L, heparin-induced fibrillization, ThT fluorescence; Microtubule-associated protein tau (Homo sapiens), P10636; hit rate 2.1% among 270,000; note: nearly all actives have a fitted effect of over 55% in size
#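 Tau K18 P301L fragment (15 uM unlabeled plus 0.24 uM Alexa 594-labeled) in 100 mM sodium acetate pH 7 with compound, fibrillization induced by 20 uM heparin for 6 hr at 37 C. Thioflavin T (30 uM) added, fluorescence read after 1 hr (ex 450, em 510 nm).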
# Tau fluor cs – Counterscreen qHTS for Inhibitors of Tau Fibril Formation, Fluorescence Polarization; Potency, µM (series often up to 57.7 µM); tau K18 P301L (four-repeat tau fragment) Alexa594 fluorescence, heparin fibrillization; hit rate 0.93% among 280,000; note: nearly all actives have a fitted effect of over 55% in size
#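 Human K18 P301L tau (15 uM unlabeled plus 0.24 uM Alexa 594-labeled, final) in 100 mM sodium acetate pH 7 was mixed with compound and 20 uM heparin and incubated 6 hr at 37 C.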
# A number is an active result; i = inactive; ? = inconclusive; nt = no result given; [ ] = another dose, or the depositor's remark. Shown are actives, neighbours in structure and some others; about 2.3% of the full set was active somewhere. Unless noted, calls come from the whole dose curve; as a rule, active = well fitted curve in the direction sought with a large enough effect; inconclusive = small, poorly fitted or top-dose-only effect, or another doubt; inactive = no such curve, though single readings can be large; an effect the other way counts as inactive or inconclusive.
SMILES,USP1-UAF1 inh,Coupling enz,Tau fibril FP,Tau fibril ThT,Tau fluor cs
CCOC(=O)c1ccc(Nc2ncnc3ccc(C)cc23)cc1,i,i,i,i,i
COc1ccc(Nc2nc(Nc3ccc(OC)cc3)nc(SC3=NCCS3)n2)cc1,i,i,i,?,14µM[quencher]
CN=c1scc(-c2ccco2)n1/N=C/c1ccc(O)c(O)c1,i,i,?,7.1µM,16µM[quencher]
O=C(Nc1cccc(NC(=O)c2cccs2)c1)c1ccc([N+](=O)[O-])o1,i,i,i,nt,31.6µM[quencher]
Cc1ccc(Sc2ccc(N3CCCC(C(=O)Nc4ccc(F)cc4)C3)nn2)cc1 (stereo not drawn),i,nt,i,i,i
O=C(Cn1cc(SCc2c(F)cccc2Cl)c2ccccc21)N1CCCC1,i,nt,i,i,i
CCC(=O)Nc1ccc(S(=O)(=O)NCc2cccn2Cc2cccc(C)c2)cc1,i,nt,i,i,?
S=c1[nH]c(-c2ccccc2)cn1/N=C/c1ccccc1Br,i,i,i,?,i
COc1cc(N=c2ssnc2Cl)c(OC)cc1Cl,?,i,?,10µM,i
CCOc1ccc(CNC(=O)CCn2c(=O)c3cccn3c3cccnc32)cc1,i,nt,i,i,i
CS/C(=N\S(=O)(=O)c1ccc(Cl)cc1)c1ccccc1,i,i,i,i,i
CC(C)c1ccc(/C=C(\C#N)c2nc(-c3ccc(O)cc3)cs2)cc1,i,nt,13µM,7.9µM,8.9µM[quencher]
Cc1cc(C)n2nc(N)c(N=Nc3ccccc3)c2n1,i,i,i,14µM,i
CC(C)Cc1ccc(C(C)C(=O)OCC(=O)c2c[nH]c3ccccc23)cc1 (stereo not drawn),i,i,22µM,i,?
CN=c1scc(C)n1/N=C/c1ccc(O)c(O)c1O,i,-59,25µM,7.1µM,?
CCCn1c2ccccc2c2cnn(CC(=O)NCCc3ccc(S(N)(=O)=O)cc3)c(=O)c21,i,nt,i,i,i
CN1CCc2c(sc3c2C(=O)NC(c2ccc(OC(=O)c4ccccc4)cc2)N3)C1 (stereo not drawn),i,nt,?,5.62µM,i
COc1cccc(-n2c(N)c(-c3nc4ccccc4[nH]3)sc2=S)c1,i,i,i,7.9µM,16µM[quencher]
N#C/C(=C\Nc1ccc2c(c1)OCCO2)c1nc(-c2ccccc2)cs1,i,i,i,i,i
Cn1c(=O)c2c(nc(N/N=C/c3ccc(OC(=O)c4ccco4)cc3)n2Cc2ccccc2)n(C)c1=O,i,i,i,?,11.2µM[quencher]
CNCc1ccccc1Sc1ccc(O)c(O)c1,i,-40,8.9µM,4µM,?
Cc1cccc(OCC(=O)Nc2nc3ccc([N+](=O)[O-])cc3s2)c1,i,i,i,2µM,?
COc1cc([N+](=O)[O-])cc(/C=N/NC(=O)c2cc(C)nc3ccccc23)c1O,i,i,i,14.1µM,i
CN(/C=C/c1c([N+](=O)[O-])c(=O)n(C)c(=O)n1C)c1ccccc1,i,i,i[2.34 µM],i,i
CCN1/C(=C/C=C/c2oc3ccc4ccccc4c3[n+]2CC)Oc2ccc3ccccc3c21,i,i,?,1.12µM,2.82µM[fluorescent]
SMILES,USP1-UAF1 inh,Coupling enz,Tau fibril FP,Tau fibril ThT,Tau fluor cs
CCCCOC(=O)C1=C(C)NC2(O)c3ccccc3C(=O)C12O (stereo not drawn),i,i,?,10µM,i
CCOc1ccc(Nc2ncnc3ccc([N+](=O)[O-])cc23)cc1,i,i,i,10µM,i
COC(=O)c1ccccc1NC(=O)CN1CCN(c2ccccn2)CC1,i,i,i,i,i
COc1ccc(-c2nc3c(c4c2C[C@H](c2ccccc2)OC4)CN(C(=O)N[C@@H](C)c2ccccc2)CC3)c(C)c1,nt,i,i[11.6 µM],i[11.5 µM],i[11.6 µM]
CSc1ccc(CCNC(=O)CCc2c(C)nc3c(c(C)nn3-c3ccc(C)c(C)c3)c2C)cc1,i,nt,i,i,i
CCCCn1c(N)c(N(CC(C)C)C(=O)C2=COCCO2)c(=O)[nH]c1=O,i,nt,nt,nt,nt
CN1CCc2c(sc(/N=C/c3cccs3)c2C(N)=O)C1,?,i,?,14.1µM,i
COc1ccc2[nH]c3c(C)c4ccncc4c(C)c3c2c1,i,i,i,3.5µM,?
Cc1ccc(C(=O)c2coc3cc([N+](=O)[O-])c(O)c([N+](=O)[O-])c23)cc1,i,-35,i,3.5µM,i
CC(C)Nc1cc(N2CCN(C3CCCCC3)CC2)c2noc3c2c1C(=O)c1ccccc1-3,i,nt,i,?,?
O=C(N/N=C/c1ccc(O)cc1)c1[nH]c2ccc(Br)cc2c1-c1ccccc1,i,i,?,i,13µM[quencher]
CC(Oc1ccc(Cl)cc1Cl)c1nc(-c2ccc(NC(=O)c3ccncc3)cc2)no1 (stereo not drawn),i,i,i,i,i
CN1C(=O)C(Cl)(Cl)C(=O)c2ccccc21,i,-74.8,7.08µM,3.98µM,i
CCN(CC)CCCNC(=O)CCc1c(C)nc2c(c1C)c(=O)n(C)c(=O)n2C,?,nt,i,i,i
CC1CCN(S(=O)(=O)c2ccc3c(c2)N(CC(=O)NCCN(C)C)C(=O)CS3)CC1,?,nt,i,i,i
N#CC1=C2SCN(C3CCCCC3)CN2C(=O)CC1c1ccc(F)cc1 (stereo not drawn),i,nt,?,28.2µM,i
COc1ccc2c(c1)OC/C(=C/c1ccc(OC)c(OC)c1)C2=O,nt,i,i,11µM,?
CCOc1ccc2nc(N3C(=O)/C(=C/c4ccccc4)NC3=S)sc2c1,i,i,?,3.5µM,?
CCCOc1cc(N(CC)CC)ccc1/C=C(/C#N)c1nc2ccc(C)cc2[nH]1,i,i,?,?,?
